# Sampled rows, rich in hits. Any-hit rate of the full collection: about 7.3%.
# Rab9 prom act: Rab9 promoter activation; 2.8% of 320,000 active; Potency, µM (series often up to 9.22 µM), for inactives: top-dose activation, negative = inhibition, hits mostly activators; AID 485297; Huh7 Rab9 promoter-luciferase reporter, luminescence, 24 h; further: % of control where 0% means no effect; nearly all actives have a fitted effect of over 60% in size
#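 Rab9 promoter-driven luciferase in stably transfected Huh7 cells; 1500 cells/well rested 2 h, exposed to compound in DMSO for 24 h at 37 °C, 5% CO2. Luminescence read 10 min after adding luciferase reagent at ambient temperature.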
# SMN2 splice up: SMN2 splice variant enhancement. HEK293 SMN2-luciferase splicing reporter, luminescence, 30-36 h. AID 1458. 2.8% of 210,000 active. Potency, µM (top dose mostly 46.1 µM), for the others: top-dose activity change, positive = activation, usual class: activators; further: % of control where 0% means no effect; nearly all actives have a fitted effect of over 55% in size
#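 HEK293 cells carry an SMN2 […]–luciferase reporter in which exon 7 inclusion puts luciferase in frame. Cells were plated 10-12 h before compound addition, then incubated 30-36 h at 37C. ONE-Glo luminescence was read; sodium butyrate at 4.5 mM final served as control.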
# Luc counter: blocks Kinase-Glo luciferase, a counter-screen artifact. Potency, µM (highest dose often 38.3 µM), inactives show top-dose activity change, negative = inhibition, actives largely listed as inhibitors. Q27757. Kinase-Glo luciferase, ATP luminescence, 8 min. AID 1379. 0.28% of 200,000 active; further: on the % scale 0 is the no-effect control and ±100 the full control effect; nearly all actives have a fitted effect of over 60% in size
#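 Light output from Kinase-Glo luciferase with luciferin and 10 uM ATP in 50 mM imidazole pH 7.2, KCl, MgCl2, Tween 20, BSA; compound pin-delivered, 8-min ambient incubation, then luminescence read.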
# ELG1 genotox: inducers of genotoxicity in HEK293T ELG1-luciferase cells. HEK293T ELG1-luciferase reporter, luminescence, 16 h. Potency, µM (top dose mostly 46 µM), for the others: at the top dose activity change, positive = activation, most hits filed as activators. 1.3% of 330,000 active. AID 504466; further: % of control where 0% means no effect; nearly all actives have a fitted effect of over 60% in size
#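 16 hr compound incubation (37 °C, 5% CO2) of HEK293T cells carrying luciferase-tagged ELG1; luciferase then measured by ONE-Glo luminescence after 30 min at RT.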
# NPC1 promoter act: activators of NPC1 promoter; Huh7 NPC1 promoter luciferase reporter, 24 h; AID 485313; 2.4% of 320,000 active; Potency, µM (titrated, usually from 9.22 µM), without a hit: top-dose activation, most hits filed as activators; further: % of control where 0% means no effect; nearly all actives have a fitted effect of over 60% in size
#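 Compounds in DMSO were transferred onto Huh7 NPC1-luciferase reporter cells pre-incubated 2 h; after 24 h at 37 °C, Amplite reagent was dispensed and luminescence recorded 10 min later.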
# FLuc modulator: firefly luciferase modulation, counter-screen for miR-21 project | P08659 | purified FLuc, Km substrates, luminescence inhibition | Potency, µM (highest dose often 57.5 µM), without a hit: top-dose activity change, negative = inhibition, usual class: inhibitors | 6.9% of 360,000 active | AID 588342;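 further: plate controls were vehicle for no effect and reference inhibitor for full effect; nearly all actives have a fitted effect of over 55% in size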
# Target sequence (P08659 whole entry, looked up): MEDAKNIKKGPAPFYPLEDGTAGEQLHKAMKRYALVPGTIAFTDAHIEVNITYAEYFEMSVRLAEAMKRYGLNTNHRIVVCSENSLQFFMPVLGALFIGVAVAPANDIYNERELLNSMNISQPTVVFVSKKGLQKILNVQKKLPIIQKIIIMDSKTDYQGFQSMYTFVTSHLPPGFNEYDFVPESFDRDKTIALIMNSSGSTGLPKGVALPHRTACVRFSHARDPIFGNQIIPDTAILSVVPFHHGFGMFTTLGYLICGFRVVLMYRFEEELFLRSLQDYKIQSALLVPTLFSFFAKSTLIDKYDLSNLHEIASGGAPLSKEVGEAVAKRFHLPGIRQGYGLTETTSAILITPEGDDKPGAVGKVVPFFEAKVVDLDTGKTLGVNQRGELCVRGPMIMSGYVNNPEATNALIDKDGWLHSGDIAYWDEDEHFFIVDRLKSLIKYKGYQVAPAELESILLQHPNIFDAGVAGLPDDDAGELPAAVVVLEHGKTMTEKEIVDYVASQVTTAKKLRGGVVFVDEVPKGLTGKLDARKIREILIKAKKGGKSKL
#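 Purified P. pyralis luciferase, 10 nM final, with Km-level 10 uM D-luciferin and 10 uM ATP in 50 mM Tris acetate pH 7.5, 10 mM Mg acetate, 0.01% Tween-20, 0.05% BSA; 6-point qHTS titration about 60 µM downward; luminescence read.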
# Starred values were filed as active, the others as inactive; ? = inconclusive; / = no result given; [ ] = remark or other dose. The call rests on the fitted dose curve; in most records, active means well fitted curve in the direction sought with a large enough effect; inconclusive means small, poorly fitted or top-dose-only effect, or another doubt; inactive means no such curve, though single readings can be large; an effect the other way counts as inactive or inconclusive. Potency means the concentration at half of the fitted maximal effect.
SMILES,Rab9 prom act,SMN2 splice up,Luc counter,ELG1 genotox,NPC1 promoter act,FLuc modulator
O=C(Cn1ncc2c(=O)oc3ccccc3c21)NCc1cccnc1,-7.5%,/,/,0.1%,-8.9%,5.2%
CCn1c(C)c(/C=N/Nc2nc3ccccc3s2)c2ccccc21,11.8%,-25.4%,-5.0%,0.1%,?,13.5µM*
COC(=O)c1ccc(C(NC(=O)OCc2ccccc2)/C(F)=C/[C@@H](C)C(=O)NCCO)cc1 (stereo partly drawn),/,1.0%,-1.9%,/,/,/
Cc1ccc(NC(=O)C2CCN(c3nc(-c4ccc(C(C)C)cc4)no3)CC2)c(Cl)c1,/,/,/,/,/,21.3µM*
CCOc1ccccc1NC(=O)Nc1nnc(N2CCCCCC2)s1,/,/,/,/,/,15.1µM*
CCCc1nnc(NC(=O)c2cc3ccccc3oc2=O)s1,1.7%,11.6%,-1.5%,5.8%,7.6%,-0.2%[2.3 µM]
Cc1cccc(N=C2NN=C(c3ccc4c(c3)OCCO4)CS2)c1,2.82µM*,-3.4%,-20.4%,?,2.82µM*,1.2µM*
O=C1C(Cl)=C(Nc2ccc(S(=O)(=O)Nc3ccccn3)cc2)C(=O)c2ccccc21,/,-21.6%[9.22 µM],-5.1%[7.66 µM],/,/,/
C(=N\Nc1nc2ccccc2s1)/c1cccs1,1.26µM*,7.08µM*,-1.3%,?,?,0.849µM*
CCOc1ccc(-c2cccc(NS(=O)(=O)c3cc([N+](=O)[O-])ccc3Cl)c2)nn1,-2.8%,/,/,1.1%,11.6%,?
Cc1ccc(N2C(=O)Cc3ccccc3C2=O)cc1,-4.7%,/,/,5.0%,-3.8%,-0.8%
Cc1c(C(=O)Nc2ccc(N3CCOCC3)cc2)oc2ccccc12,4.47µM*,29.2%,-5.2%,7.6%,3.98µM*,1.9µM*
Cc1cc(C)c(NC(=O)CN(c2ccccc2)S(=O)(=O)N(C)C)c(C)c1,-3.4%,-2.4%,-3.2%,-0.3%,1.6%,2.4%
O=C(O)c1ccc(-c2nnc(-c3cccc(Br)c3)o2)cc1,1.58µM*,/,/,?,1.41µM*,10.7µM*
COC(=O)N1C2CC(=O)O[C@@H]3c4cc5c(cc4[C@]1(C)[C@@]3(Br)c1ccccc12)OCO5,/,-29.7%[9.22 µM],-9.2%[7.66 µM],/,/,/
CCN(CC)c1ccc(C(=O)N/N=C/c2ccc(OC)cc2OC)cc1,10.6%,-9.8%,-0.2%,-1.3%,-2.1%,?
CCOc1cnc(-c2ccc(Cl)cc2)o1,14.7%,16.2%,6.3%,8.8%,0.3%,21.3µM*
CC(C)(C)c1ccc(-n2ncc3c2CCCC3NC(=O)c2cnccn2)cc1 (stereo not drawn),-14.3%,/,/,?,-15.0%,23.9µM*
Cc1cccc(Nc2c(-c3ccc(O)cc3)nc3ncccn23)c1,1.2%,/,/,-1.4%,-9.1%,-10.6%
COc1cccc(-n2nnc(-c3nc(-c4ccccc4F)no3)c2C)c1,/,/,/,/,/,2.39µM*
O=C1C2C3C=CC(C4CC34)C2C(=O)N1/N=C/c1c[nH]c2ccccc12 (stereo not drawn),2µM*,/,/,17.2%,3.98µM*,1.9µM*
Cc1cc(C(=O)CSc2ccc(F)cc2)cc(C)c1OC(=S)N(C)C,?,-50.6%,-1.2%,1.03µM*,?,0.675µM*
O=C(Nc1ccc(NC(=O)C2CC2)cn1)c1ccccc1Cl,27.9%,25.1µM*,-2.5%,?,27.3%,?
CC1=C(C(=O)Nc2ccccc2C)C(c2ccccn2)n2ncnc2N1 (stereo not drawn),/,/,/,/,/,3.3%
CCOc1cccc(/C=C/c2cc(C(=O)O)c3ccccc3n2)c1OC,4.47µM*,/,/,?,2µM*,1.07µM*
SMILES,Rab9 prom act,SMN2 splice up,Luc counter,ELG1 genotox,NPC1 promoter act,FLuc modulator
CC(=O)Nc1ccc(SCC(=O)Nc2ccc3c(c2)OCCO3)cc1,/,/,/,8.2%,/,/
Cc1cccc(Nc2ccc(NCc3ccccc3)nn2)c1,?,19.0%,0.1%,1.0%,?,15.1µM*
Clc1ccc(CSc2nc3ncccc3[nH]2)cc1,/,12.6µM*,/,/,/,6.01µM*
CCOC(=O)C1=CC[C@H]2c3c(c4ccccc4n3C)C(=O)C1N2S(=O)(=O)c1ccc(C)cc1,-2.9%,/,/,-4.1%,-3.3%,-1.5%
CCOc1ccccc1-n1ccn(CC(=O)Nc2ccc(Br)cc2F)c(=O)c1=O,14.3%,/,/,-1.7%,0.7%,-1.0%
CCC(C)N1C(=O)S/C(=C/c2ccc(N3CCOCC3)cc2C)C1=O (stereo not drawn),?,-16.4%,0.2%,15.2%,?,7.57µM*
CCCCNc1ncnc2c1cnn2-c1ccccc1,?,3.55µM*,-6.5%,?,?,5.36µM*
C=C(C)CNC(=S)Nc1cccc(N)n1,1.3%,4.1%,-2.4%,0.8%,-0.5%,1.1%
O=C(Nc1ccc(CN2CCOCC2)cc1)c1cc2ccccc2o1,0.631µM*,5.62µM*,0.8%,11.9%,1.58µM*,3.79µM*
Cc1ccc(C(=O)NNC(=O)c2ccccc2O)cc1S(=O)(=O)N1CCCCC1,-6.1%,/,/,4.7%,-1.6%,?
CC(=O)N1CCc2cc(N=NC3=C(O)CC(C)(C)CC3=O)ccc21,1.58µM*,?,-3.6%,?,3.98µM*,13.5µM*
O=c1sc2ccccc2n1COc1ccc(Cl)cc1,?,-20.7%,-1.2%,?,27.5%,19µM*
CSCCC(NC(=O)c1ccc([N+](=O)[O-])cc1Cl)C(=O)OCC(=O)NCCCc1ccccc1 (stereo not drawn),-3.7%,-0.4%,-2.1%,-1.0%,-1.4%,?
Cc1ccccc1-n1c(SCC(=O)N2CCN(c3ccccn3)CC2)nnc1N1CCOCC1,-2.1%,/,/,1.1%,0.6%,/
COC(c1ccccc1)c1nnc(CCC(=O)NC2CCCCC2)o1 (stereo not drawn),-3.1%,/,1.7%,-1.4%,-2.5%,-15.6%
O=C(O)c1cccc(Nc2nc(N3CCOCC3)nc(N3CCOCC3)n2)c1,-8.1%,23.0%,0.7%,-6.5%,-4.7%,3.0%
COc1ccc(CN(C)C(=O)c2cc(-c3ccccc3)nc3ccc(C)cc23)c(OC)c1OC,?,/,/,-19.2%,-3.8%,?
COc1ccc(-c2n[nH]c3c2cnc2cc(OC)c(OC)cc23)cc1,/,/,/,/,/,-1.5%
Cc1c(C(=O)Nc2ccccn2)sc2nc3n(c(=O)c12)CCC3,0.891µM*,/,/,?,1.26µM*,9.53µM*
COc1ccc2c(c1)c(/C=N/Nc1nc3ccccc3[nH]1)c(C)n2C,0.5%,/,/,4.4%,5.7%,9.53µM*
CCC1(c2ccccc2)NC(=O)N(CC(=O)Nc2ccccc2C(=O)NC2CC2)C1=O (stereo not drawn),0.8%,/,/,0.0%,0.6%,1.8%
Nc1c(N=Nc2ccccc2F)c(=O)[nH]n1-c1ccccc1,?,20.3%,-21.0%,?,?,3.79µM*
O=C1/C(=C\c2ccc(O)c(O)c2)C(c2ccccc2)=NN1c1ccccc1,-12.6%,-1.5%,-10.1%,7.7%,-12.1%,19µM*
Cc1cccc(NC(=O)c2sc3nc4c(cc3c2N)CCCCCC4)c1C,/,-2.3%,/,/,/,0.0%
COC(=O)c1ccc(OCC(=O)N2CCCc3ccccc32)cc1,-0.9%,/,/,1.1%,-0.6%,-17.0%
Nc1nc2ccccc2cc1-c1cccs1,?,/,/,?,4.47µM*,10.7µM*

# Source: PubChem (National Center for Advancing Translational Sciences (NCATS))
